Test results from ChEMBL document CHEMBL4513147, “CO-ADD screening of Armstrong State University (GA, USA) compounds”.
Entries with a potency or affinity are not part of this list.

Columns and labels:
Staphylococcus aureus = details: Concentration 32 ug.mL-1; ASSAY_TEST Inhibition of Bacterial Growth; detection method Absorption (OD600); MEDIA CAMHB; plate type 384well; NBS; CORNING #3640; time 18 hr
Escherichia coli = details: Concentration 32 ug.mL-1; ASSAY_TEST Inhibition of Bacterial Growth; detection method Absorption (OD600); MEDIA CAMHB; plate type 384well; NBS; CORNING #3640; time 18 hr

Structure (SMILES) | Inhibition (Staphylococcus aureus) [%] | Inhibition (Escherichia coli) [%]
COc1ccc2c(c1)C(O)C(=Cc1cccnc1Cl)CC2 (configuration not stated) | 5.45 | 4.12
COc1cccc2c1CCC(=Cc1ccoc1)C2=O | 21.03 | -0.51
Cc1ccc(C=C2CN(C(=O)OC(C)(C)C)C/C(=C\c3ccc(C)cc3C)C2=O)c(C)c1 | 9.56 | -6.82
COc1ccc2c(c1)CCC(=Cc1ccc(OC)nc1)C2=O | -4.04 | 1.52
COc1ccc2c(c1)C(=O)C(=Cc1cccnc1Br)CC2 | 5.72 | 0.26
CC(C)(C)OC(=O)N1CC(=Cc2ccco2)C(=O)/C(=C/c2ccco2)C1 | 17.59 | 1.8
CC(C)(C)OC(=O)N1CC(=Cc2ccoc2)C(=O)/C(=C/c2ccoc2)C1 | 3.94 | -5.28
COc1ccc2c(c1)CCC(=Cc1cccnc1)C2=O | 11.8 | 5.55
COc1ccc2c(c1)CCC(=Cc1cnccc1OC)C2=O | 0.49 | -6.17
COc1ccc2c(c1)CCC(=Cc1ccncc1)C2=O | 16.04 | 3.11
COc1ccc2c(c1)CCC(=Cc1ccco1)C2=O | 19.21 | 7.9
COc1cccc2c1CCC(=Cc1cccc(C=C3CCc4c(OC)cccc4C3=O)c1)C2=O | -26.12 | -22.27
COc1ccc2c(c1)CCC(=Cc1ccccn1)C2=O | 14.37 | 1.84
COc1ccc2c(c1)CCC(=Cc1cccnc1Cl)C2=O | 1.26 | -0.89
COc1ccc2c(c1)CCC(=Cc1cccnc1Br)C2=O | 11.61 | -5.29
COc1ccc(/C=C/C(=O)c2ccc(OCc3ccc(Br)cc3)cc2)cc1OC | -11.78 | -9.61

Structure (SMILES) | Inhibition (Staphylococcus aureus) [%] | Inhibition (Escherichia coli) [%]
COc1ccc2c(c1)C(=O)C(=Cc1cnccc1OC)CC2 | 16.33 | 1.39
COc1ccc2c(c1)C(=O)C(=Cc1cccnc1Cl)CC2.Cl | 20.04 | 2.21
COc1ccc2c(c1)C(=O)C(=Cc1cccnc1)CC2 | 17.94 | 4.25
COc1ccc2c(c1)C(=O)C(=Cc1cccc(C=C3CCc4ccc(OC)cc4C3=O)c1)CC2 | 5.74 | 2.05
COc1cc2c(cc1OC)C(=O)C(=Cc1ccco1)CC2 | 23.29 | 6.96
COc1ccc2c(c1)C(=O)C(=Cc1cncc(Br)c1)CC2 | 75.2 | 2
COc1ccc2c(c1)C(=O)C(=Cc1ccccn1)CC2 | 11.08 | 3.58
COc1cc2c(cc1OC)C(=O)C(=Cc1ccoc1)CC2 | 22.02 | 2.08
COc1ccc2c(c1)C(=O)C(=Cc1cccnc1OC)CC2 | 16.7 | 4.57
COc1ccc2c(c1)C(=O)C(=Cc1cccnc1Cl)CC2 | 6.88 | -2.48
COc1ccc2c(c1)CCC(=Cc1ccoc1)C2=O | 24.71 | 8.45
COc1ccc2c(c1)C(=O)C(=Cc1ccco1)CC2 | 20.52 | 4.79
COc1ccc2c(c1)CCC(=Cc1cncc(Br)c1)C2=O | 0.4 | -0.04
COc1ccc2c(c1)C(=O)C(=Cc1ccoc1)CC2 | 24.21 | 0.87
COc1cccc2c1CCC(=Cc1ccco1)C2=O | 13.6 | 5.5
